From PubChem BioAssay AID1159580 (chemical genetic matrix, 2015)
Out of some 5,500 compounds screened, about 2,000 (36%) were called active. About 18% were inconclusive and are not listed. Rule as the data show it: active = normalized growth mostly below about 0.91 (no sharp cut-off); inconclusive = no clear call, values can overlap the other calls; inactive = mostly above about 0.92. The list shows a part of the results.

Experiment: chemical genetic growth profiling, strain panel (AID 1159580);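 also: tested at 20 µM; growth read once vehicle control cultures reached saturation at 30 °C; 1 = growth at the plate median or of vehicle wells; lower values mean less growth of the strain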
Conditions: S. cerevisiae deletion strains, growth OD
[1] = locus YAL040C, strain CLN3, hits give low values
[2] = locus YCL061C, strain MRC1 (second series), hits give low values
[3] = locus YDR363W, strain ESC2, hits give low values
[4] = locus YER002W, strain NOP16, hits give low values
[5] = locus YMR263W, strain SAP30, hits give low values
[6] = locus YNL175C, strain NOP13, hits give low values
[7] = locus YNL224C, strain SQS1, hits give low values
[8] = locus YNL322C, strain KRE1, hits give low values
[9] = locus YOR083W, strain WHI5 (second series), hits give low values
[10] = locus YPL055C, strain LGE1, hits give low values
[11] = locus YPL241C, strain CIN2, hits give low values

Measured: normalized growth

CN=C(NC#N)Nc1ccc(C2=NNC(=O)CC2C)cc1 (stereo not given)
inactive: [1] 1.08 | [2] 0.999 | locus YDR150W, strain NUM1, hits give low values 1.01 | [3] 1.01 | [4] 0.986 | locus YGR078C, strain PAC10, hits give low values 1 | [5] 1 | locus YMR307W, strain GAS1, hits give low values 1 | locus YNL128W, strain TEP1, hits give low values 1 | [6] 0.995 | locus YNL197C, strain WHI3, hits give low values 0.994 | [7] 0.994 | [8] 0.986 | [9] 1 | [10] 0.996 | [11] 0.998

Cc1o[nH]c(=O)c1CC(N)C(=O)O (stereo not given)
inactive: locus YAL013W, strain DEP1, hits give low values 0.998 | [1] 1 | [2] 1 | [3] 1.01 | [4] 0.997 | locus YGR229C, strain SMI1, hits give low values 0.995 | [5] 0.999 | locus YNL153C, strain GIM3, hits give low values 0.989 | [6] 1 | [7] 1.01 | [8] 1.01 | [9] 0.982 | [10] 1 | [11] 1.01

COC1CC2CCC(C)C(O)(O2)C(=O)C(=O)N2CCCCC2C(=O)OC(C(C)CC2CCC(O)C(OC)C2)CC(=O)C(C)/C=C(\C)C(O)C(OC)C(=O)C(C)CC(C)/C=C/C=C/C=C/1C (stereo not given)
active: locus YAL021C, strain ccr4, hits give low values 0.0589 | locus YAL026C, strain drs2, hits give low values 0.0607 | locus YAL030W, strain snc1, hits give low values 0.057 | locus YBL061C, strain skt5, hits give low values 0.0636 | locus YBR009C, strain hhf1, hits give low values 0.0589 | locus YBR023C, strain chs3, hits give low values 0.0647 | locus YBR171W, strain sec66, hits give low values 0.0879 | locus YBR231C, strain swc5, hits give low values 0.0671 | locus YBR279W, strain paf1, hits give low values 0.061 | locus YCL011C, strain gbp2, hits give low values 0.0563 | locus YCL016C, strain dcc1, hits give low values 0.064 | locus YCL061C, strain MRC1, hits give low values 0.0664 | locus YCL069W, strain vba3, hits give low values 0.0634 | locus YCR088W, strain abp1, hits give low values 0.0633 | locus YDL005C, strain med2, hits give low values 0.105 | locus YDL040C, strain nat1, hits give low values 0.062 | locus YDR001C, strain nth1, hits give low values 0.062 | locus YDR069C, strain doa4, hits give low values 0.0638 | locus YDR137W, strain rgp1, hits give low values 0.108 | locus YDR159W, strain sac3, hits give low values 0.0822 | locus YDR195W, strain ref2 0.107 | locus YDR297W, strain sur2, hits give low values 0.0574 | locus YDR334W, strain swr1, hits give low values 0.0661 | locus YDR335W, strain msn5, hits give low values 0.0641 | locus YDR392W, strain spt3, hits give low values 0.0747 | locus YEL003W, strain gim4, hits give low values 0.0561 | locus YEL037C, strain rad23, hits give low values 0.06 | locus YEL061C, strain CIN8 (second series), hits give low values 0.0638 | locus YER015W, strain faa2, hits give low values 0.063 | locus YER016W, strain bim1, hits give low values 0.0636 | locus YER111C, strain swi4, hits give low values 0.0777 | locus YER155C, strain BEM2 (second series), hits give low values 0.0886 | locus YFR010W, strain ubp6, hits give low values 0.0722 | locus YGL167C, strain pmr1, hits give low values 0.106 | locus YGL173C, strain kem1, hits give low values 0.0674 | locus YGL227W, strain vid30, hits give low values 0.0637 | locus YGL240W, strain doc1, hits give low values 0.0777 | locus YGL253W, strain hxk2, hits give low values 0.0553 | locus YHR013C, strain ard1, hits give low values 0.0984 | locus YHR027C, strain rpn1, hits give low values 0.0663 | locus YHR030C, strain SLT2, hits give low values 0.0959 | locus YHR079C, strain IRE1, hits give low values 0.1 | locus YHR142W, strain chs7, hits give low values 0.0702 | locus YJL092W, strain hpr5, hits give low values 0.0602 | locus YJL095W, strain BCK1 (second series), hits give low values 0.0568 | locus YJL095W, strain BCK1, hits give low values 0.0941 | locus YJL115W, strain asf1, hits give low values 0.0785 | locus YJL129C, strain trk1, hits give low values 0.083 | locus YJL154C, strain vps35, hits give low values 0.0627 | locus YJL164C, strain tpk1, hits give low values 0.0565 | locus YJL166W, strain qcr8, hits give low values 0.0582 | locus YJL187C, strain SWE1, hits give low values 0.0583 | locus YJR066W, strain TOR1, hits give low values 0.00105 | locus YKL160W, strain elf1, hits give low values 0.0628 | locus YKR026C, strain gcn3, hits give low values 0.0857 | locus YKR091W, strain srl3, hits give low values 0.063 | locus YLL001W, strain dnm1, hits give low values 0.0594 | locus YLL026W, hits give low values 0.0565 | locus YLL041C, strain sdh2, hits give low values 0.0584 | locus YLR027C, strain aat2, hits give low values 0.056 | locus YLR113W, strain HOG1, hits give low values 0.116 | locus YLR221C, strain rsa3, hits give low values 0.0587 | locus YLR258W, strain gsy2, hits give low values 0.0578 | locus YLR262C, strain YPT6 (second series), hits give low values 0.0827 | locus YLR320W, strain mms22, hits give low values 0.0745 | locus YLR342W, strain FKS1, hits give low values 0.0654 | locus YLR357W, strain rsc2, hits give low values 0.123 | locus YLR370C, strain arc18, hits give low values 0.0626 | locus YLR384C, strain iki3, hits give low values 0.0638 | locus YML120C, strain ndi1, hits give low values 0.0575 | locus YMR058W, strain fet3, hits give low values 0.0611 | locus YMR125W, strain sto1, hits give low values 0.0751 | locus YMR129W, hits give low values 0.0593 | locus YMR205C, strain PFK2, hits give low values 0.077 | locus YMR231W, strain pep5, hits give low values 0.0735 | locus YNL071W, strain lat1, hits give low values 0.0603 | locus YNL183C, strain NPR1, hits give low values 0.00606 | locus YNL209W, strain ssb2, hits give low values 0.0636 | locus YNL248C, strain rpa49, hits give low values 0.0637 | locus YNL322C, strain KRE1 (second series), hits give low values 0.0917 | locus YNR049C, strain mso1, hits give low values 0.0601 | locus YOR001W, strain rrp6, hits give low values 0.0618 | locus YOR070C, strain gyp1, hits give low values 0.0602 | locus YOR080W, strain dia2, hits give low values 0.0718 | locus YOR083W, strain WHI5, hits give low values 0.0613 | locus YOR106W, strain vam3, hits give low values 0.0579 | locus YOR231W, strain MKK1, hits give low values 0.101 | locus YOR265W, strain rbl2, hits give low values 0.062 | locus YOR270C, strain vph1, hits give low values 0.0796 | locus YOR290C, strain snf2, hits give low values 0.0616 | locus YPL051W, strain arl3, hits give low values 0.0737 | locus YPL078C, strain atp4, hits give low values 0.0674 | locus YPL106C, strain sse1, hits give low values 0.0858 | locus YPL240C, strain hsp82, hits give low values 0.0583 | locus YPL256C, strain CLN2, hits give low values 0.117
